Screening results from PubChem BioAssay.
Only some compounds are listed: those with a hit (about 3.5% of all), similar ones and a draw of the others.
KCNK9 block = human KCNK9 channel inhibition. Q9NPC2. HEK293 KCNK9, FluxOR thallium flux fluorescence; active compounds read low. B-score at 10 µM. 310,000 compounds, 1.2% hits;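 active = ratio B-score over 3 SD below the library mean, with starting fluorescence within 5 SD of its mean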;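 also: negative B-score means less thallium flux so channel inhibition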
KCNK3 block = human KCNK3 channel inhibition, primary screen | CHO-KCNK3 thallium flux, FluxOR fluorescence; active compounds read low | O14649 | B-score at 10 µM | 340,000 compounds, 0.84% hits;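 active = B-score under library mean minus 4 SD, starting fluorescence ratio at most library mean plus 5 SD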;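 also: more negative B-score means stronger inhibition of thallium flux through KCNK3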
ANO1 activ = activates or potentiates the mouse TMEM16A chloride channel; 340,000 compounds, 0.3% hits; B-score at 10 µM; Q8BHY3; AID 623877; HEK293 TMEM16A/YFP-H148Q/I152L, iodide quench fluorescence; active compounds read low;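 active = fluorescence-ratio B-score plate-corrected deviation score at least 3 library SD below zero, with starting fluorescence score within 5 deviations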;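 also: channel opened by trigger with iodide after compound preincubation; score built on the fluorescence ratio of max minus min over baseline; more negative score means more quench and so TMEM16A activation or potentiation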
Target sequence (Q8BHY3 whole entry, looked up): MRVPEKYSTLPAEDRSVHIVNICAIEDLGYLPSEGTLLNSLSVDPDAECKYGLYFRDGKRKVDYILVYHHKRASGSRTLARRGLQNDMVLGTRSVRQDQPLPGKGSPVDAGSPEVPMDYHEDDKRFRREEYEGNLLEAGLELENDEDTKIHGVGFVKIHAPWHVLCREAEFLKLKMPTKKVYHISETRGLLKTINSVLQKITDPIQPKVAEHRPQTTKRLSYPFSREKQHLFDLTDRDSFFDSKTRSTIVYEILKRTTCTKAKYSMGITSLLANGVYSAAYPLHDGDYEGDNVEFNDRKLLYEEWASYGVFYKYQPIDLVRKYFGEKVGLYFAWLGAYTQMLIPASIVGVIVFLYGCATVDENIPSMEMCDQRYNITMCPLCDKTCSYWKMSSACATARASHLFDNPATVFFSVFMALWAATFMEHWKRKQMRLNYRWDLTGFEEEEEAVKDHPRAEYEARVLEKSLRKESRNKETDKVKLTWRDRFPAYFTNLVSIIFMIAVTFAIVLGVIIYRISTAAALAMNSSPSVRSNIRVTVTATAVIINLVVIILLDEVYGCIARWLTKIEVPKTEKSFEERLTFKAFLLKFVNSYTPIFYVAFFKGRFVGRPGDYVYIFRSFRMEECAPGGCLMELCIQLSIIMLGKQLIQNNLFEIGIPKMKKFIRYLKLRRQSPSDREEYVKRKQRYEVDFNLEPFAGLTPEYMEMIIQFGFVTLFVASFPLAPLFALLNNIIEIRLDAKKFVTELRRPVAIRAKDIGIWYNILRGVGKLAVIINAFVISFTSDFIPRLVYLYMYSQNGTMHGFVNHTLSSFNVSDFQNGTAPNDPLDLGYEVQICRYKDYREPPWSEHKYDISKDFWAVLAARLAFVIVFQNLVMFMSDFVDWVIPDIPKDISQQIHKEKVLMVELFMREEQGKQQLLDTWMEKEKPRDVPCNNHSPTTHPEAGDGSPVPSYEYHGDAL
TMEM16A inh = mouse TMEM16A channel inhibition, primary screen | HEK293 TMEM16A/YFP iodide influx fluorescence, ionomycin | normalized B-score (activity score, 25-100; higher = stronger inhibition) at 10 µM | 310,000 compounds, 1.2% hits | Q8BHY3;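 active = ratio plate-corrected score three or more library SD toward inhibition, starting fluorescence score within five deviations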;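 also: score derived from kinetic fluorescence span divided by baseline fluorescence per well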
Kir21 inh = inhibitors of mouse Kir2.1 inward-rectifier potassium channel | P35561 | HEK293-Kir2.1, FluxOR thallium flux fluorescence; active compounds read low | B-score at 10 µM | 310,000 compounds, 0.85% hits;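 active = fluorescence ratio B-score at or below minus 3 SD of library scores, with starting-brightness B-score within 2 SD, cut at about -4.2 in these data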;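 also: channel flux triggered by added potassium and thallium sulfate stimulus; B-score of peak minus minimum fluorescence over baseline after thallium stimulus; more negative B-score means stronger Kir2.1 block with less thallium influx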
KCNK3 confirm = human KCNK3 channel inhibition, confirmation assay | shares compounds with KCNK3 block | CHO-KCNK3 thallium flux, FluxOR fluorescence; 0% buffer, 100% carvedilol maximal block | ratio percent of control, % at 10 µM | 2,400 compounds, 99% hits | AID 651638;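 active = ratio percent of control, averaged over triplicates, above buffer control mean plus 5 SD, cut at about 64% in these data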;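 also: ratio is the fluorescence rise from min to max over baseline after thallium stimulus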
KCNK3 uninduced = activity in cells without induced KCNK3 expression; non-induced KCNK3 parental cells, FluxOR thallium flux; active compounds read low; AID 651747; thallium flux ratio (lower = more inhibition) at 10 µM; shares compounds with KCNK3 block; 2,400 compounds, 40% hits;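 active = thallium flux ratio, averaged over three wells, more than 5 SD below the buffer control mean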;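 also: host cells are CHO cells without KCNK3 induction; ratio is peak minus trough fluorescence over baseline then normalized to buffer controls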
* = called active by the depositor; i = inactive; · = no result given.

SMILES | KCNK9 block | KCNK3 block | ANO1 activ | TMEM16A inh | Kir21 inh | KCNK3 confirm | KCNK3 uninduced
Cc1cc(NC(=O)CSc2nc3c([nH]c4ccccc43)c(=O)n2-c2cccc(C(F)(F)F)c2)no1 | i | -10.6* | i | · | -0.67 | 92.0* | i
O=C(NCCc1ccccc1)c1ccc2c(=O)[nH]c3c(C(=O)NCC4CCCO4)sc(=S)n3c2c1 (stereo not drawn) | i | -11.9* | i | i | 0.28 | 118.3* | i
CCCC(=O)c1c(NC(C)C)cc(C)oc1=O | i | i | i | i | -0.47 | · | ·
CN(C(=O)c1ccc(COc2ccccc2Cl)o1)c1ccccc1 | i | -9.94* | i | i | -3.16 | 82.0* | i
Cc1ccc2ccccc2c1NC(=O)Cn1nnc(-c2cccnc2)n1 | i | i | i | i | 1.39 | · | ·
CCCCCNC(=O)Cn1c(=O)c2c(ncn2CC(C)C)n(Cc2ccccc2)c1=O | i | i | i | i | 0.88 | · | ·
CN1CCN(S(=O)(=O)c2cccc(C(=O)Oc3ccc(C(C)(C)C)cc3)c2)CC1 | i | i | i | i | -0.74 | · | ·
CCOC(=O)c1cc(C#N)c(SCC(=O)c2cc(C#N)c(SC)nc2C)[nH]c1=O | i | -10.2* | i | i | -0.71 | 122.3* | 0.133*
Cc1cc(S(=O)(=O)N2CCOCC2)ccc1OCC(=O)NCc1ccccn1 | i | i | i | i | -0.24 | · | ·
COc1ccc(Cn2c(/C=C/c3ccccc3)nc3ccccc32)cc1 | -6.75* | -9.49* | i | i | 0.02 | 100.7* | 0.154*
O=C(COc1ccccc1C(=O)Nc1ccccc1)NCCc1ccccc1 | i | i | i | i | -0.58 | · | ·
COC(=O)COc1ccc(Cl)cc1C1Nc2ccccc2C(=O)N1c1ccc(OC)cc1 (stereo not drawn) | -7.98* | i | i | i | 3.07 | 122.0* | 0.158*
CC(C)(C)OC(=O)NCCCCCO | · | i | i | i | · | · | ·
O=C(C1CCCN(S(=O)(=O)c2cccc3nsnc23)C1)N1CC=C(c2ccccc2)CC1 (stereo not drawn) | · | -15.4* | i | i | · | 115.3* | i
CCOC(=O)Cc1csc(SC(C)C(=O)NC2CCCCC2C)n1 (stereo not drawn) | i | i | i | i | -0.63 | · | ·
O=C(NCc1ccco1)C1CC(c2ccc(C(F)(F)F)cc2)=NO1 (stereo not drawn) | i | i | i | i | 0.1 | · | ·
C=CCN1[C@@H](Cc2ccccc2)COCCS1(=O)=O | · | i | i | · | · | · | ·
CC(C)NC(=O)c1sc(=S)n2c1[nH]c(=O)c1ccc(C(=O)NCCc3ccc(Cl)cc3)cc12 | i | -18.3* | i | i | 3.7 | 93.3* | i
CCOC(=O)c1c(NC(=O)Cn2c(C)nc3ccccc32)sc2c1CCC2 | i | -9.36* | i | i | 0.5 | 102.0* | i
Cc1ccc(OCC(=O)Nc2ccc(N3CCCC3)cc2)cc1C | i | i | i | i | 0.02 | · | ·
Cc1ccc(C)c(OCCNc2ncccc2[N+](=O)[O-])c1 | i | -11.8* | i | i | -0.79 | 102.0* | i
Cc1sc2ncnc(N3CCC(C(=O)NNC(=O)COc4ccccc4Cl)CC3)c2c1C | i | i | i | i | 1.47 | · | ·
Cc1c(Br)ccc(NC(=O)Cn2nc(-c3cccs3)ccc2=O)c1C | i | i | i | i | -0.99 | · | ·
O=C(NC(=S)N1CCN(c2ccccc2)CC1)c1ccccc1 | i | i | i | i | -0.72 | · | ·
O=C(NCCn1cc(SCc2ccccc2)c2ccccc21)c1c(F)cccc1F | i | i | i | i | -0.68 | · | ·
SMILES | KCNK9 block | KCNK3 block | ANO1 activ | TMEM16A inh | Kir21 inh | KCNK3 confirm | KCNK3 uninduced
CC(C)(C)c1ccc(C(=O)NCCC(=O)N2CCN(c3ncccn3)CC2)cc1 | i | -12.3* | i | 100* | 0.68 | 86.0* | i
COC(=O)c1ccccc1NC(=O)c1ccc(COc2cc(C)cc(C)c2)o1 | i | -9.46* | i | i | 1.03 | 86.7* | i
CCN(CC)S(=O)(=O)c1ccc(NC(=O)Cn2c(=O)oc3ccccc32)cc1 | i | i | i | i | 0.95 | · | ·
CCN1N=C(c2ccccc2)Cn2c1nc1ccccc12 | i | -9.35* | i | i | 0.2 | 87.7* | i
COc1ccc(Cl)cc1NC(=O)CN(C)C(=O)c1ccc(N2CCCCCC2)c([N+](=O)[O-])c1 | i | -11.8* | i | i | -1.79 | 107.3* | i
FC(F)(F)c1cccc(Nc2cc(-c3ccccc3)nc3ncnn23)c1 | i | i | i | i | -1.37 | · | ·
CC(C)c1ccc(NC(=O)C(c2ccc3c(c2)OCO3)N2CCC3(CC2)OCCO3)cc1 (stereo not drawn) | i | i | i | i | 0.78 | · | ·
CC1=CC2=NC(=O)/C(=C\c3cccn3CCOc3ccccc3C)C(=N)N2O1 | i | -8.87* | i | i | 1.8 | 115.0* | 0.16*
COc1ccccc1OCc1ccc(C(=O)N(C)c2ccccc2)o1 | i | i | i | i | 0.23 | · | ·
N#Cc1c(N)c(C#N)c(-c2ccc3c(c2)OCO3)c2c1CCCC2 | i | i | i | i | -0.32 | · | ·
Cc1sc2ncnc(N3CCC(C(=O)Nc4ccc(OC(F)F)c(Cl)c4)CC3)c2c1C | · | -12.7* | i | · | · | 141.7* | 0.14*
O=C(Cn1cnc([N+](=O)[O-])n1)c1ccc(O)c(O)c1 | -8.03* | -9.22* | i | i | -0.06 | 79.3* | i
CC(C)OC(=O)c1ccc(NC(=O)c2ccco2)cc1 | i | -9.8* | i | i | -1.44 | 91.0* | i
O=C1C(Cc2ccccc2)Nc2ncnc(N3CCc4ccccc4C3)c2N1Cc1ccccc1 (stereo not drawn) | · | i | i | · | · | · | ·
CCn1c(=NC(=O)C2COc3ccccc3O2)sc2c(OC)ccc(OC)c21 (stereo not drawn) | -6.61* | -10.1* | i | i | 0.4 | 112.0* | i
NS(=O)(=O)c1ccc(CCNC(=O)c2coc3ccccc3c2=O)cc1 | i | i | i | i | 0.75 | · | ·
CN(c1ccccc1)S(=O)(=O)c1cccc(NC(=O)CSc2nncn2C)c1 | i | i | i | i | -0.08 | · | ·
COc1ccc(OC)c(CCNC(=O)c2ccc3c(=O)[nH]c4c(C(=O)NC(C)C)sc(=S)n4c3c2)c1 | i | -11.4* | i | i | 0.01 | 128.7* | i
CCc1cccc(NC(=O)CCc2c(C)nn(-c3ccc(N4CCCCC4)nn3)c2C)c1 | i | i | i | i | -0.03 | · | ·
